# Results from paper PMC4336329 (PLoS ONE, 2015).
# Screen size: about 310,000 compounds; about 14,000 (4.5%) showed an effect of 50% or more. Effects have a minus sign here. The list comes from a sample in which strong results are over-represented; it also holds similar structures and randomly drawn compounds.
# Target: human ether-à-go-go-related gene (hERG) potassium channel (human, UniProt Q12809)
# Experiment: primary screen, population patch clamp on CHO cells stably expressing hERG; higher = less effect of the substance
# 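Further: peak tail current of the secondary pulse compared with the same well before compound.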
# human ether-à-go-go-related gene (hERG) potassium channel, sequence (Q12809 whole entry, looked up): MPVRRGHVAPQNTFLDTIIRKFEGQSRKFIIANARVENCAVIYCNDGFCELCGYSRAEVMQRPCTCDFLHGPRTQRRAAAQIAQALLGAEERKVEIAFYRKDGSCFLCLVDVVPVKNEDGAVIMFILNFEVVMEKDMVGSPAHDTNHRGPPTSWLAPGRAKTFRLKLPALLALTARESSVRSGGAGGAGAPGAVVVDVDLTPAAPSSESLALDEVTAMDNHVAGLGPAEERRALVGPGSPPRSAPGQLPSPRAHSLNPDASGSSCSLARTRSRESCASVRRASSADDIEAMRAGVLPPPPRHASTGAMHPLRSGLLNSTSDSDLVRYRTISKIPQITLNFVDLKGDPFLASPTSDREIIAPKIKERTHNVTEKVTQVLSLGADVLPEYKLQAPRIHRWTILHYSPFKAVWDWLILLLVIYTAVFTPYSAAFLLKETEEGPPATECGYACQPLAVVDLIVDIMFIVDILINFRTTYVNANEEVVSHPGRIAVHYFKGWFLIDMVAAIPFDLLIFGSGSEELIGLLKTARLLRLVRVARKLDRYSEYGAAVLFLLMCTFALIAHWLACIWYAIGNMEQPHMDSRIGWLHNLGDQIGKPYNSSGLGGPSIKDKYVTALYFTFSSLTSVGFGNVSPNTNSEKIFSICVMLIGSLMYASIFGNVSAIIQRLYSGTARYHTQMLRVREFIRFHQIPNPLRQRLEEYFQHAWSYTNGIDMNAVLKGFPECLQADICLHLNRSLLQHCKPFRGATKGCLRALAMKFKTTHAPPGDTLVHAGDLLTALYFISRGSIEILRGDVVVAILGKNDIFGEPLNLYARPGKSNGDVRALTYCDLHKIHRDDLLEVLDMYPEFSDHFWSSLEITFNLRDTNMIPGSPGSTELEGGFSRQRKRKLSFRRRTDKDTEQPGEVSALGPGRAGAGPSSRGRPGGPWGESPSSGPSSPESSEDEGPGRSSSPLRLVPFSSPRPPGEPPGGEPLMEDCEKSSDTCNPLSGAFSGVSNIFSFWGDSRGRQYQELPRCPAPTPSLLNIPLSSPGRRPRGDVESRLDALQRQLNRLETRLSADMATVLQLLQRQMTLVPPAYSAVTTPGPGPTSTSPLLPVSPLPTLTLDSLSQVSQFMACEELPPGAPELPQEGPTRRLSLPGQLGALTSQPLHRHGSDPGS
row,Structure (SMILES),"hERG current change (%, negative = inhibition) at 10uM [%]"
1,CC(C)N(C(=O)CSc1nnc(NC(=O)C2CCC2)s1)C(C)C,-11.1
2,CCOc1ccc(C(=O)CN2CCN(S(=O)(=O)c3ccc(F)cc3)CC2)cc1,-63
3,COc1ccccc1N1CCN(CCC(=O)Nc2ccc(F)cc2)CC1,-19.3
4,O=C1CC2(CCN(S(=O)(=O)c3ccccc3)CC2)Oc2ccccc21,-84.6
5,N#C/C(=N\O)c1nc(-c2ccccc2)cs1,15.9
6,COc1ccc(CCC(=O)NCCOc2ccc(C)cc2)cc1,2.1
7,Cc1cc(N)ccc1NC(=O)CN1CCCC1,21.2
8,CCCCCCn1c(=O)c(F)cn(Cc2ccc(OC)c([N+](=O)[O-])c2)c1=O,-40.3
9,CCn1c(SCC(=O)NNC(=O)c2ccc(C)cc2)nnc1-c1ccncc1,-0.879
10,O=C(Nc1ccccc1)/C(=C/c1cccc(Br)c1)NC(=O)c1ccco1,5.35
11,COc1ccc(OCCOCC(O)CN2CCOCC2)cc1.Cl (stereo not drawn),4.55
12,O=[N+]([O-])c1cccc(/C=N/N2CCN(Cc3ccccc3)CC2)c1,-0.159
13,COCC(C)OC(=O)c1c(N)n(Cc2ccco2)c2nc3ccccc3nc12 (stereo not drawn),-55.7
14,CC(O)c1nc2ccccc2n1Cc1ccc([N+](=O)[O-])cc1 (stereo not drawn),-73.4
15,O=C(CCCC(=O)N/N=C\c1ccccn1)N/N=C\c1ccccn1,2.44
16,COc1ccc(S(=O)(=O)N2CCN(C)CC2)cc1C(=O)Nc1ccccc1,1.79
17,Cc1ccccc1C1NS(=O)(=O)N=C1N (stereo not drawn),23.3
18,Cc1ccc(Cn2nc(C)c3cc(C(=O)OCC(N)=O)sc32)cc1,7.64
19,O=C(NCCS(=O)(=O)N1CCN(c2cccc(Cl)c2)CC1)C1CCCC1,-79
20,C[N+]1(C)[C@@H]2CC[C@H]1CC(OC(=O)C(c1ccccc1)c1ccccc1)C2.[I-] (stereo partly drawn),18
21,Cc1cc(Nc2cccc([N+](=O)[O-])c2)c2cccc(C)c2n1.Cl,-77.3
22,O=c1cc(CCl)[nH]c2nc3ccccc3n12,-6.02
23,CCCCn1c(O)c(/C(C)=N/NC(=O)Nc2ccccc2)c(=O)[nH]c1=O,7.7
24,C/C(=C/c1ccccc1)C(=O)N1CCN(c2ccc(F)cc2)CC1,-42.2
25,CCC1CCCCN1CCCNC(=O)CNC(=O)c1nn(-c2ccc(OC)cc2)c(=O)c2ccccc12 (stereo not drawn),-31.9
26,CCSc1nc2c(c(=O)n1-c1ccc(F)cc1)SCC2,-4.12
27,Cc1ncc(CN2CCN(C3CCCC3)C(CCO)C2)s1 (stereo not drawn),27.6

row,Structure (SMILES),"hERG current change (%, negative = inhibition) at 10uM [%]"
1,COc1ccccc1CNc1ccc2nnc(CCNC(=O)c3ccc(C)cc3)n2n1,-0.303
2,O=C(c1ccc(F)cc1)N1CCN(c2cc(=O)[nH]nc2-c2ccccc2)CC1,-4.51
3,O=C(Nc1nnc(-c2ccc(F)cc2)o1)c1ccc(S(=O)(=O)N2CCOCC2)cc1,-6.82
4,CC#CCCc1nc2ccccc2c(=O)n1N,15.9
5,Cc1ccc2c(c1)cc(CN(Cc1cccnc1)C(=O)c1ccccc1)c1nnnn12,-78
6,N#CC1=C(N)Oc2cc(O)ccc2C1c1cccnc1 (stereo not drawn),27.4
7,Cc1cc(C)c(OCCCCN(C)C)c(Br)c1.O=C(O)C(=O)O,-41.5
8,O=[N+]([O-])c1ccc(N2CCN(c3ccc(O)cc3)CC2)cn1,-52.8
9,CCn1c(C)[n+](CC)c2ccc(C(=O)N(C)c3ccccc3)cc21.[I-],37.4
10,Cc1ccccc1CNC(=O)CC1C(=O)NCCN1CC1CCCCC1 (stereo not drawn),6.33
11,CCN(CC)c1ccc2c(C)c(CN3CCOCC3)c(=O)oc2c1,-11.1
12,Cc1cccn2c(=O)c(/C=C(\C#N)C(=O)NCc3ccco3)c(N3CCC(C(N)=O)CC3)nc12,-43
13,CC(C)N(C(=O)Nc1ccc2nsnc2c1)C(C)C,0.592
14,S=C1NC2(CCCCC2)Cc2ccccc21,12.4
15,O=C(CSc1ccc2nnc(-c3ccccn3)n2n1)Nc1ccccc1,-23.4
16,Cc1cc(C)c(C#N)c(SCC(=O)CC(=O)OC(C)C)n1,1.82
17,COC(=O)c1ccc(CN2CCC(CO)(Cc3ccc(OC)cc3)CC2)cc1,-66.1
18,CCOC(=O)c1cnn(CCOC(=O)c2ccc(F)cc2)c1NC(=O)c1ccc(F)cc1,-19.4
19,O=C(O)C(=O)O.Oc1ccccc1CN1CCN(C(O)(c2ccccc2)c2ccccc2)CC1,-46
20,O=[N+]([O-])c1ccc(C(=Nc2cccc3ccccc23)N2CCOCC2)cc1,-63.5
21,CCOC(=O)c1sc(=S)n(C)c1NC(=O)c1ccc(C(C)(C)C)cc1,11.8
22,CC(=O)Nc1ccc(/C=N/NC(=O)CCN2CCN(c3ccccc3)CC2)cc1,-2.3
23,Cc1ccc(N(Cc2cc3ccccc3[nH]c2=O)C(=O)c2cccs2)cc1C,9.8
24,CC(=O)c1ccc(OCc2cc(C(=O)NCCc3ccc(Cl)cc3)no2)cc1,-29.7
25,CCCNC(=S)Nc1ccc(Cl)cc1C,1.16
26,COCCNC(=O)COc1ccccc1Cl,1.56
27,O=C(COC(=O)c1cnccn1)c1ccc(Cl)cc1,24.4
